# Measurements as given in PubChem BioAssay (NCATS).
# “And” between values parts separate entries of the source, which are not always exact repeats. Identical values can stand only once. Inconclusive results are not listed. A call without a number means that no potency is given here. Some compounds were tested as several samples or in several runs, with calls that do not always agree. The source made the active and inactive calls. Unless noted, calls follow the shape of the dose curve; as a rule, active = well fitted curve in the direction sought with a large enough effect; inconclusive = small, poorly fitted or top-dose-only effect, or another doubt; inactive = no such curve, though single readings can be large; an effect the other way counts as inactive or inconclusive.
# Key:
# Es-2 = assay: Primary qHTS to identify gynecologic anti-cancer compounds using libraries of approved drugs and bioactive compounds (AID 1345084); details: Gynecologic cancer cell panel viability, ATPlite luminescence, 48 h; series mostly up to 57.5 µM; also: nearly all actives have a fitted effect of over 55% in size; also: potency is read from the fitted curve at half-maximal effect
# Summary of the method: (§1)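 Five-concentration response, 48 h; readout is ATP-driven luciferase luminescence.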
# HeLa = assay: as above; details: Gynecologic cancer cell panel viability, ATPlite luminescence, 48 h; series mostly up to 57.5 µM
# Summary of the method: as §1
# Hek293T = assay: as above; details: Gynecologic cancer cell panel viability, ATPlite luminescence, 48 h, control line for the selectivity index; series mostly up to 57.5 µM
# Summary of the method: as §1
# PA-1 = assay: as above; details: Gynecologic cancer cell panel viability, ATPlite luminescence, 48 h; series mostly up to 57.5 µM
# Summary of the method: as §1
# SKOV3 = assay: as above; details: Gynecologic cancer cell panel viability, ATPlite luminescence, 48 h; series mostly up to 57.5 µM
# Summary of the method: as §1
# Tov-21-G = assay: as above; details: Gynecologic cancer cell panel viability, ATPlite luminescence, 48 h; series mostly up to 57.5 µM
# Summary of the method: as §1
# Tov112D = assay: as above; details: Gynecologic cancer cell panel viability, ATPlite luminescence, 48 h; series mostly up to 57.5 µM
# Summary of the method: as §1
# [1] = Drug repurposing screens with cells derived from glioblastoma tumor samples (AID 1345199); details: GBM patient neurospheres viability, ATP luminescence, 48 h; also: nearly all actives have a fitted effect of over 40% in size; also: potency is read from the fitted curve at half-maximal effect
# Summary of the method: (§2)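 Primary testing used CD133+ neurospheres from four GBM patients, seven concentrations, 48 h exposure and ATP-based viability; confirmation added three slower-growing patient lines.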
# astro = assay: as above; details: viability, ATP luminescence, 48 h; series mostly up to 45.9 µM
# Summary of the method: as §2
# [2] = target: Nuclear receptor subfamily 1 group I member 2 (Rattus norvegicus) (UniProt Q9R1A7); assay: qHTS assay for small molecule activators of the rat pregnane X receptor (rPXR) signaling pathway (AID 651751; call rule not given here); details: rPXR reporter cells, luciferase (One-Glo), 24 h
# OV90 = assay: Primary qHTS to identify gynecologic anti-cancer compounds using libraries of approved drugs and bioactive compounds (AID 1345084); details: Gynecologic cancer cell panel viability, ATPlite luminescence, 48 h; series mostly up to 57.5 µM; also: nearly all actives have a fitted effect of over 55% in size; also: potency is read from the fitted curve at half-maximal effect
# Summary of the method: as §1
# [3] = qHTS assay for small molecule activators of the human pregnane X receptor (PXR) signaling pathway (AID 720659; call rule not given here)
# JEG-3 = assay: Primary qHTS to identify gynecologic anti-cancer compounds using libraries of approved drugs and bioactive compounds (AID 1345084); details: Gynecologic cancer cell panel viability, ATPlite luminescence, 48 h; series mostly up to 57.5 µM; also: nearly all actives have a fitted effect of over 55% in size; also: potency is read from the fitted curve at half-maximal effect
# Summary of the method: as §1
# [4] = at 45.9 µM (top of the series), tumour line B
# [5] = at 46 µM (top of the series), tumour line A
# Nuclear receptor subfamily 1 group I member 2 (Rattus norvegicus), sequence (Q9R1A7 whole entry, looked up): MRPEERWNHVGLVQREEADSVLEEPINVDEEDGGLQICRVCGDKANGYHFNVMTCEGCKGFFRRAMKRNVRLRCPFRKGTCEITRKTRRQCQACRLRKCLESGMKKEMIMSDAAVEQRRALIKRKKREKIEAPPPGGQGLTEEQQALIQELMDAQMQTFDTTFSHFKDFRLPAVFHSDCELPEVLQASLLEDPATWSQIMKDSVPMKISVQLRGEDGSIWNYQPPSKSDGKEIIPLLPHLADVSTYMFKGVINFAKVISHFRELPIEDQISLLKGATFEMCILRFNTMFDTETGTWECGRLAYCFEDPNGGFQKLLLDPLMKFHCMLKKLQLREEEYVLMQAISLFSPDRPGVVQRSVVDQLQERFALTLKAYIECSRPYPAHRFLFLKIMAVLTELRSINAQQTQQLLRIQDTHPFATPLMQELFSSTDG
compound,measurement,setting,value
Oc1ccc(Cl)cc1Cc1ccccc1,Potency,Es-2,inactive
same,Potency,HeLa,inactive
same,Potency,Hek293T,inactive
same,Potency,PA-1,inactive
same,Potency,SKOV3,inactive
same,Potency,Tov-21-G,inactive
same,Potency,Tov112D,inactive
same,"activity, negative = cell killing",[1]; [4],-24.8% (inactive)
same,Potency,astro,35.5 µM (active)
same,max response,[2],0.0184% (inactive) and 1.61% (inactive)
CC[N+]1(C)CCCC(OC(=O)C(O)(c2ccccc2)c2ccccc2)C1 (configuration not stated),Potency,Es-2,inactive
same,Potency,HeLa,inactive
same,Potency,Hek293T,inactive
same,Potency,PA-1,inactive
same,Potency,SKOV3,inactive
same,Potency,Tov-21-G,inactive
same,Potency,Tov112D,inactive
same,"activity, negative = cell killing",[1]; [4],-10.4% (inactive)
same,"activity, negative = cell killing","[1]; at 45.9 µM (top of the series), tumour line D",-8.99% (inactive)
same,Potency,astro,inactive
Clc1ccc(CCC(Cn2ccnc2)Sc2c(Cl)cccc2Cl)cc1 (configuration not stated),Potency,Es-2,inactive
same,Potency,HeLa,inactive
same,Potency,Tov-21-G,inactive
same,Potency,Tov112D,inactive
same,"activity, negative = cell killing","[1]; at 21.2 µM (top of the series), tumour line B",-25.1% (inactive)
same,Potency,[1]; tumour line A,1.12 µM (active)
same,Potency,astro,inactive
CNC(=O)c1ccc(N2C(=S)N(c3ccc(C#N)c(C(F)(F)F)c3)C(=O)C23CCC3)cc1F,Potency,Es-2,inactive
same,Potency,HeLa,inactive
same,Potency,OV90,inactive
same,Potency,PA-1,inactive
same,Potency,SKOV3,inactive
same,Potency,Tov-21-G,inactive
same,Potency,Tov112D,inactive
C=C1C[C@@H]2[C@H](CC[C@]3(C)C(=O)CC[C@@H]23)[C@@]2(C)C=CC(=O)C=C12,Potency,HeLa,inactive
same,Potency,SKOV3,inactive
same,Potency,Tov112D,inactive
same,Potency,[1]; tumour line A,12.6 µM (active)
same,Potency,astro,inactive
CC[C@@H](CO)NC(=O)[C@@H]1C=C2c3cccc4[nH]cc(c34)C[C@H]2N(C)C1,Potency,Es-2,inactive
same,Potency,HeLa,inactive
same,Potency,Hek293T,inactive
same,Potency,OV90,inactive
same,Potency,PA-1,inactive
same,Potency,Tov-21-G,inactive
same,Potency,Tov112D,inactive
same,"activity, negative = cell killing",[1]; [5],16.5% (inactive)
Oc1cc(Cl)ccc1Oc1ccc(Cl)cc1Cl,Potency,Es-2,inactive
same,Potency,HeLa,44.7 µM (active) and inactive
same,Potency,Hek293T,inactive
same,Potency,OV90,inactive
same,Potency,PA-1,inactive
same,Potency,SKOV3,35.5 µM (active) and inactive
same,Potency,Tov-21-G,inactive
same,Potency,Tov112D,inactive
same,"activity, negative = cell killing",[1]; [5],-27.9% (inactive)
same,Potency,astro,28.2 µM (active)
same,max response,[2],-4.24% (inactive)
same,outcome,[3],inactive
CCOC(=O)C1(c2ccccc2)CCN(CCC(C#N)(c2ccccc2)c2ccccc2)CC1,Potency,HeLa,inactive
same,Potency,JEG-3,inactive
same,Potency,SKOV3,inactive
same,Potency,Tov-21-G,inactive
same,Potency,Tov112D,inactive
Cc1cc(SCc2sc(-c3ccc(C(F)(F)F)c(F)c3)nc2C)ccc1OCC(=O)O,Potency,Es-2,inactive
same,Potency,HeLa,inactive
same,Potency,Hek293T,inactive
same,Potency,OV90,inactive
same,Potency,PA-1,inactive
same,Potency,Tov-21-G,inactive
same,Potency,Tov112D,inactive
same,max response,[2],13% (inactive)
